We go through 17 compounds from PubChem BioAssay.

Calls of active or inactive are those of the source.

The target of one assay is Albumin (Bos taurus) (UniProt P02769). Kind of assay: bovine serum albumin binders on microarray, profiling panel, artefact control for SMM control protein annotation, biochemical, small-molecule microarray, Alexa647 label, 635/667 nm fluorescence (AID 1118).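 Also: score merges 667 nm emission intensity and signal-to-noise per printed compound spot.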 The following applies: BSA-A647 binding, fluorescence 635 nm, higher = more signal.
Albumin (Bos taurus), sequence (P02769 whole entry, looked up): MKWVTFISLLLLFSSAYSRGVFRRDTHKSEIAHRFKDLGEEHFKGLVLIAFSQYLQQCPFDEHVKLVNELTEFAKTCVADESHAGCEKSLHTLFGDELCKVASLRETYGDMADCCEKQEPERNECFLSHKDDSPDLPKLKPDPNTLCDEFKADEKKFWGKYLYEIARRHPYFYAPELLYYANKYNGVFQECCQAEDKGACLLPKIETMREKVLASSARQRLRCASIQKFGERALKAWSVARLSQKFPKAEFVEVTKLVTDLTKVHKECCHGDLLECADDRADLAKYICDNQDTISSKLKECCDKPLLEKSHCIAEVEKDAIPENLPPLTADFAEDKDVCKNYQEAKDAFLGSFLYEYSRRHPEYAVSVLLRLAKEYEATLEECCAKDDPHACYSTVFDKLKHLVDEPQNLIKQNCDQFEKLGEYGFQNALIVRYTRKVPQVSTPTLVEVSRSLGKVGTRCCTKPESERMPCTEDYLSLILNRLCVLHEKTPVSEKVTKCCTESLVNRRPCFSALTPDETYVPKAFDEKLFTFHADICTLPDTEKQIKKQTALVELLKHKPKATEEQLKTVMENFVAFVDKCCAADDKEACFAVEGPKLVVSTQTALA
The nature of assay [1]: small-molecule microarray binders of probe aXIP, primary screen, biochemical, NeuroSMM set, 635/667 nm fluorescence (AID 1119).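 Also: probe is the protein aXip251-270 applied at 1 µg/mL to compound-printed slides; binding of probe to printed compounds measured as 667 nm fluorescence plus signal to noise.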 The conditions noted are these: higher = more signal, called active from +8 up or from −8 down.
Assay [2] in a line: small-molecule binders of probe aNOTCH3, primary screen, biochemical, small-molecule microarray, 635/667 nm fluorescence (AID 1120).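 Also: probe is a biotin-tagged antibody raised against NOTCH3 rather than NOTCH3 protein; score merges spot fluorescence near 667 nm with spot signal to noise.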 The conditions noted are these: higher = more signal.
Assay [3] can be described thus: small-molecule binders of probe aNOTCH2, primary screen, biochemical, small-molecule microarray, 635/667 nm fluorescence (AID 1121).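 Also: score merges feature fluorescence read at 667 nm with its signal to noise.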 The conditions noted are these: higher = more signal.
Assay [4] concerns the target Carbonic anhydrase 2 (Homo sapiens) (UniProt P00918). As to the kind of experiment: CAII small-molecule binders, profiling panel, biochemical, small-molecule microarray, Alexa647-labelled CAII (AID 1122). The following applies: CAII-A647 binding fluorescence, higher = more signal.
Assay [5] in a line: COS7 lysate on small-molecule microarray, probe aHis, 635 nm (AID 1123).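 Also: z-score combines 667nm fluorescence intensity with signal-to-noise per printed compound spot.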 The following applies: COS7 cell lysate, fluorescence, higher = more signal.
The nature of assay [6]: compound binding in COS7 lysate, probe aLAP1, primary screen, cell lysate, small-molecule microarray (AID 1124).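 Also: lysate comes from COS7 cells expressing LAP1 and is applied at 0.3 µg/mL; score merges spot fluorescence near 667 nm with signal-to-noise over triplicate slides.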 The following applies: probe aLAP1, fluorescence, higher = more signal.
Another assay deals with Sam68 (KHDRBS1). Kind of assay: Sam68 small-molecule binders, primary screen, biochemical, small-molecule microarray, 635 nm fluorescence (AID 1125).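 Also: score merges 667 nm channel intensity with signal to noise over triplicate slides.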 The following applies: small-molecule microarray binding, higher = more signal.
Assay [7] deals with Chordin-like protein 2 (CHRDL2). Kind of assay: CHRDL2 small-molecule binders, primary screen, biochemical, small-molecule microarray, 635 nm fluorescence (AID 1126).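 Also: printed compound slides probed with Chrdl2 protein at 4 µg/mL for 1 h at 4 C; score merges 667 nm emission intensity with signal to noise over three replicate slides.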 The conditions noted are these: small-molecule microarray binding, fluorescence 635 nm; higher = more signal.
In assay [8] the target is Concanavalin-A (Canavalia ensiformis) (UniProt P02866). Kind of assay: ConA small-molecule binders, primary screen, artefact control for SMM control protein annotation, biochemical, small-molecule microarray, Alexa647 label, 635 nm (AID 1127).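 Also: z combines 667 nm emission intensity with signal-to-noise across three replicate slides.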 The conditions noted are these: ConA-A647 binding fluorescence, higher = more signal.
Concanavalin-A (Canavalia ensiformis), sequence (P02866 whole entry, looked up): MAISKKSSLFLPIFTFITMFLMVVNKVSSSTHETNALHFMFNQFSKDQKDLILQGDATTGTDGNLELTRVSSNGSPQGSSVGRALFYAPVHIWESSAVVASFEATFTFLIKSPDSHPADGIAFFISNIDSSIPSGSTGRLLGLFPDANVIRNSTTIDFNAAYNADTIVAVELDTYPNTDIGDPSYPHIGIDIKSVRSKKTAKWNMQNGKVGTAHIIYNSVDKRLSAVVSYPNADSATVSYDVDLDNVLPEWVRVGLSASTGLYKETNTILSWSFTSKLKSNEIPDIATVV

Consider `O=C(O)[C@H]1C[C@H]2C(=O)N3CCC[C@H]3C(=O)N2[C@H]1c1cccc(OCCO)c1`, for which the composite z-score in the assay with Albumin (Bos taurus) is -0.698; in assay [2] it was -0.124; in assay [3], -0.115; in assay [4], 0.525; in assay [5], 1.21; in assay [6], -0.332. Further, the composite z-score in the assay on Sam68 (KHDRBS1) came out at 0.833; in assay [7] it was 0.996; in assay [8] it was 0.942. In addition, the composite Z-score in assay [1] was 0.223 (inactive).
On to `C=C(/C=C/CNS(=O)(=O)c1ccc(C)cc1)[C@H](O)[C@H]1CCCN1S(=O)(=O)c1ccccc1[N+](=O)[O-]`, for which the composite z-score in the assay with Albumin (Bos taurus) is 0.699; in assay [2], -0.0932; in assay [3] it was -0.138; in assay [4], 0.305; in assay [5] it was 0.0646; in [6], 0.394. For the same compound, the composite z-score in the assay with Sam68 (KHDRBS1) was found to be 0.0808; in assay [7], 0.547; in assay [8], 0.0635. The composite Z-score in [1] was -0.327 (inactive).
Regarding `COc1cc2c(cc1OC)CN(C(=O)[C@@H]1[C@H]3C(=O)O[C@H](c4ccccc4)[C@H](c4ccccc4)N3[C@H](c3ccccc3OCCO)[C@@]13C(=O)Nc1ccc(C#CC4(O)CCCCCC4)cc13)CC2`, the composite z-score with Albumin (Bos taurus) was 0.319; in [2] it was 0.0316; in assay [3], -0.0859; in assay [4], 0.527; in [5], 1.48; in [6] it was 0.829. Moreover, the composite z-score in the assay with Sam68 (KHDRBS1) came out at 1.3; in [7], 0.334; in assay [8] it was 1.13. Further, in assay [1], the composite Z-score is 0.428 (inactive).
As to `CCOC(=CC(=O)OC)CC(O)c1cccc(Cl)c1` (stereo not given), the composite z-score was 0.451 with Albumin (Bos taurus); -0.17 in assay [2]; -0.176 in [3]; 0.606 in [4]; 1.47 in assay [5]; 0.49 in assay [6]. Also, the composite z-score with Sam68 (KHDRBS1) is 0.505; in assay [7], -1.42; in assay [8], 0.0032. Besides, the composite Z-score in [1] was -0.114 (inactive).
Consider `CCOC(=O)C[C@H]1[C@H](OC(=O)c2ccccc2-c2ccccc2)[C@@H](NC(=O)c2ccc3ccccc3n2)c2cc(OCCCO)ccc2N1C(=O)c1ccc2ccccc2n1`, for which the composite z-score with Albumin (Bos taurus) was 0.202; in [2] it was -0.0647; in assay [3] it was -0.0626; in [4] it was 0.0023; in assay [5], 0.626; in [6] it was -0.283. Further, the composite z-score with Sam68 (KHDRBS1) was 0.498; in [7], 0.422; in assay [8], 0.762. Besides, the composite Z-score in assay [1] was -0.293 (inactive).
Take `COCCOC(=O)N1C(=O)[C@@]2(c3cc(C#CC4=CCCCC4)ccc31)[C@H](c1ccc(O)cc1)N1[C@H](c3ccccc3)[C@H](c3ccccc3)OC(=O)[C@H]1[C@@H]2C(=O)Nc1nc2ccccc2s1`: the composite z-score in the assay with Albumin (Bos taurus) is 0.802; in [2], 0.302; in assay [3], -0.121; in assay [4] it was 0.556; in assay [5] it was 2.78; in assay [6] it was 0.657. Also, the composite z-score worked out at 1.32 in the assay with Sam68 (KHDRBS1), 0.206 in assay [7] and 1.12 in assay [8]. Further, in assay [1], the composite Z-score is -0.202 (inactive).
Regarding `CCCCC(=C=CC[C@@H](O)c1ccc(OCCO)cc1)C[C@@H](O)COCc1ccccc1`, the composite z-score is -0.28 with Albumin (Bos taurus); -0.182 in assay [2]; -0.145 in assay [3]; 0.868 in assay [4]; 0.173 in assay [5]; -0.268 in assay [6]. Besides, the composite z-score in the assay with Sam68 (KHDRBS1) was 0.61; in [7], 0.0396; in [8], -0.382. Moreover, in assay [1], the composite Z-score is -0.114 (inactive).
As to `COc1ccc(CCNC(=O)[C@@]2(Sc3ccc(C)cc3)CC(=O)N(Cc3cc(C(F)(F)F)cc(C(F)(F)F)c3)[C@@H]2c2ccc(CO)cc2I)cc1`, the composite z-score with Albumin (Bos taurus) is 0.259; in assay [2], -0.193; in [3], -0.106; in [4], 0.684; in assay [5], 1.54; in [6], 0.227. The composite z-score with Sam68 (KHDRBS1) was 0.677; in [7] it was -0.596; in assay [8], 0.759. Further, the composite Z-score in assay [1] is 1.4 (inactive).
Turning to `CON(C)C(=O)C=C1C[C@@H](c2cccc(Cl)c2)O[C@@H](c2cccc(Cl)c2)O1`, the composite z-score with Albumin (Bos taurus) was 0.268; in assay [2], 0.0897; in assay [3], -0.131; in assay [4] it was 0.628; in assay [5], 0.339; in assay [6], 0.166. Moreover, the values for the composite z-score (with Sam68 (KHDRBS1); in assay [7]; in assay [8]) were 0.474, 0.648 and 1.01, respectively. Moreover, in assay [1], the composite Z-score was 0.294 (inactive).
Consider `COC(=O)[C@@]1(Cc2ccccc2)[C@H]2c3cc(C(=O)N4CCCC4)n(Cc4ccsc4Br)c3C[C@H]2CN1C(=O)c1ccccc1`, for which the composite z-score with Albumin (Bos taurus) was 0.842; in assay [2], 0.485; in [3], 0.244; in assay [4], 0.555; in assay [5] it was 2.45; in assay [6], -0.0293. Moreover, the figures for the composite z-score (with Sam68 (KHDRBS1); in assay [7]; in assay [8]) were 1.33, -0.265 and 1.01, respectively. Moreover, the composite Z-score in assay [1] is -0.314 (inactive).
For the compound `CC(C)C[C@@H]1NC(=O)[C@H]2C[C@@H](C(=O)NCCCCCC[N+](C)(C)C)[C@@H](c3cccc(OCCO)c3)N2C1=O`, the composite z-score with Albumin (Bos taurus) was 0.107; in assay [2], -0.0967; in assay [3], -0.169; in assay [4], 0.377; in [5] it was 1.02; in [6], 0.384. Besides, the composite z-score in the assay on Sam68 (KHDRBS1) was 0.374; in assay [7], 0.964; in assay [8], 0.869. Also, the composite Z-score in [1] is 0.831 (inactive).
As for `C=C1C2CC3C(=C4C(CO[C@@H]4[C@H]4CCCN4S(=O)(=O)c4ccccc4[N+](=O)[O-])C4C(=O)N(C)C(=O)C34)CC2C(=O)N1C` (stereo not given in full), the composite z-score with Albumin (Bos taurus) is 0.873; in assay [2], 0.0897; in assay [3], -0.078; in assay [4], 0.155; in assay [5], 0.5; in assay [6], -0.0918. The results for the composite z-score (with Sam68 (KHDRBS1); in [7]; in assay [8]) were -0.184, 0.0301 and 0.131, respectively. The composite Z-score in assay [1] was 0.79 (inactive).
On to `C=C(COC)/C(=C/C[C@@H](OC(=O)c1ccncc1)c1cccc(OCCO)c1)c1cnc2ccccc2c1`, for which the composite z-score in the assay with Albumin (Bos taurus) stood at 0.716; in assay [2] it was 0.43; in assay [3], 0.0815; in assay [4], 1.01; in assay [5], 1.91; in assay [6] it was 0.919. The figures for the composite z-score (in the assay with Sam68 (KHDRBS1); in [7]; in assay [8]) were 1.31, 1.44 and 1.24, respectively. Moreover, the composite Z-score in assay [1] is 0.161 (inactive).
`Cc1ccc(S[C@]2(C(=O)NC(C)C)CC(=O)N(C3Cc4ccccc4C3)[C@@H]2c2ccc(CO)cc2I)cc1`: the composite z-score with Albumin (Bos taurus) was -0.25; in [2], -0.641; in assay [3], -0.359; in assay [4] it was 0.825; in assay [5], 3.04; in assay [6], 0.387. Moreover, the composite z-score with Sam68 (KHDRBS1) was 0.318; in assay [7], 0.02; in assay [8] it was -0.181. In assay [1], the composite Z-score was 0.0777 (inactive).
As to `C[C@H]1ON(c2ccc(C(=O)OC(C)(C)C)cc2)[C@@H](c2ccc(O)cc2)[C@@H]1C(=O)N1C(=O)OC[C@@H]1c1ccccc1`, the composite z-score was 0.393 with Albumin (Bos taurus); 0.0218 in [2]; -0.126 in [3]; 0.454 in [4]; 0.741 in [5]; 0.295 in assay [6]. Further, the composite z-score in the assay on Sam68 (KHDRBS1) was found to be 1.32; in [7] it was 0.456; in assay [8], 0.768. The composite Z-score in assay [1] is -0.281 (inactive).
For `COCCOC(=O)N1C(=O)[C@@]2(c3cc(C#CCC(C(=O)OC)C(=O)OC)ccc31)[C@H](c1ccc(OCCO)cc1)N1[C@H](c3ccccc3)[C@H](c3ccccc3)OC(=O)[C@H]1[C@@H]2C(=O)N1CCN(c2ncccn2)CC1`, the composite z-score in the assay with Albumin (Bos taurus) was 0.758; in assay [2], 0.196; in assay [3], -0.14; in [4], 0.35; in assay [5], 2.33; in assay [6], 0.265. For the same compound, the composite z-score worked out at 1.29 with Sam68 (KHDRBS1), 0.293 in [7] and 1.1 in assay [8]. Besides, the composite Z-score in assay [1] is -0.341 (inactive).
`O=C1c2ccccc2[C@](Cc2ccccc2I)(C(=O)NCc2ccccc2)[C@H](c2ccc(CO)cc2)N1C1CCCCC1`: the composite z-score with Albumin (Bos taurus) was 0.861; in assay [2] it was 0.16; in [3], -0.0997; in assay [4], 0.601; in assay [5], 1.21; in [6] it was 0.576. In addition, the results for the composite z-score (with Sam68 (KHDRBS1); in assay [7]; in assay [8]) were 1.12, 0.271 and 1.23, respectively. For the same compound, in [1], the composite Z-score was 0.534 (inactive).
